# In all, about 420,000 compounds went through this assay and about 64,000 (15%) were called active. Inconclusive results (about 27%) are left out. Only a sample is shown. Unmarked numbers belong to inactive results. Calls come from the whole dose curve; as a rule, active = well fitted inhibition curve with a large enough effect; inconclusive = small, poorly fitted or top-dose-only effect; inactive = flat fitted curve, though single readings scatter.
# Experiment: qHTS for Inhibitors of human tyrosyl-DNA phosphodiesterase 1 (TDP1): qHTS in cells in absence of CPT; note: nearly all actives have a fitted effect of over 55% in size
# Settings: DT40 Tdp1-/- hTDP1 cells, no CPT, ATP luminescence, 48 h; activity change, negative = growth inhibition: at 46.2 µM (top of the series)
# In short: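 Camptothecin absent (DMSO only). Human TDP1-complemented DT40 knockout cells, 400 cells/well, 37 °C for minimum 48 hr; ATP measured via CellTiter-Glo, 30 min dark incubation, luminescence.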
# % is set by controls: 0 for no effect and ±100 for the full control effect; potency is the fitted concentration of half-maximal effect.
Compound,"activity change, negative = growth inhibition",Potency
O=C(CC(c1ccccc1)c1cc(Cl)ccc1O)NCCN1CCOCC1 (stereo not drawn),-25.3%,
Cc1[nH]c(N)nc(=S)c1CCCNc1ccccc1,,16.4 µM (active)
Cc1ccc(S(=O)(=O)CCC(=O)OCc2ccccc2)cc1,15.7%,
O=C(CN(c1cc(C(F)(F)F)ccc1Cl)S(=O)(=O)c1ccccc1)NCc1cccnc1,,18.4 µM (active)
CCn1c(C)nc2cc(C(=O)NNS(=O)(=O)c3ccc(C)cc3C)ccc21,-17.1%,
Cc1ccc(C)c(OCCC(=O)OCC(=O)N2CCN(c3ccccc3)CC2)c1,-20.4%,
CCn1c(C)c(C)c2cc(C(=O)NCCc3cc(OC)ccc3OC)ccc21,,14.6 µM (active)
NC(=S)N/N=C/c1coc2cc(Cl)ccc2c1=O,-10.4%,
CCOC(=O)N1CCN(C(=O)c2cn(C)c3ccc(S(=O)(=O)N(CC)CC)cc3c2=O)CC1,11.6%,
Cc1nc(CN2CCN(C(=O)CCc3nnc(Cc4c[nH]c5ccccc45)o3)CC2)cs1,-10.5%,
CN(Cc1c(F)cccc1Cl)C(=O)COC(=O)Cn1cnc2ccccc2c1=O,3.31%,
Cc1nn(CC(=O)Nc2ccc(N(C)C)cc2)c(C)c1[N+](=O)[O-],-26.8%,
CCC1CCCCN1C(=S)NC(=O)c1ccco1 (stereo not drawn),-15.4%,
CCOc1ccc(OCc2ccc(C(=O)N(C)c3ccccc3)o2)cc1,,14.6 µM (active)
Cc1cc(C)nc(NS(=O)(=O)c2ccc(N3C(=O)C4CCCCC4C3=O)cc2)n1 (stereo not drawn),16.2%,
COc1ccccc1NC(=O)CCCc1c[nH]c2ccccc12,-21.7%,
COc1ccc(C(=O)O)cc1S(=O)(=O)NCc1cccnc1,14%,
O=C(Oc1cccc(NC2=NS(=O)(=O)c3ccccc32)c1)c1ccncc1,-0.45%,
CCCCOc1ccc(NC(=O)[C@@H]2CCCN2C(=O)C2CCN(S(=O)(=O)c3ccc(C)cc3)CC2)cc1,-11.1%,
C[C@H](CO)N1C[C@H](C)[C@@H](CN(C)C(=O)c2cccc(F)c2)Oc2cc(-c3cncnc3)ccc2S1(=O)=O,9.26%,
COC(=O)C1(O)CC(C(C)C)=NN1C(=O)c1ccc(Cl)cc1 (stereo not drawn),-9.27%,
CCC(C)c1ccc(O)c(/C=N/O)c1 (stereo not drawn),16.9%,
Cc1cc(-c2ccccc2)nc(N2CCC(C(=O)NC34CC5CC(CC(C5)C3)C4)CC2)n1,-23.1%,
CCCCOc1ccc(NC(=O)c2cc3c(n(-c4ccc(Cl)cc4)c2=O)CCCC3=O)cc1,16.6%,
Cc1cc(OCC(=O)NCC(O)c2ccccc2)c2c(C)c(C)c(=O)oc2c1 (stereo not drawn),-21.4%,
Cn1c(=O)c2cn(-c3cccc4ccccc34)cc2n(C)c1=O,,25.9 µM (active)
O=C(Cc1ccc(F)cc1)N1CCN=C1SCc1cccc([N+](=O)[O-])c1,4.03%,

Compound,"activity change, negative = growth inhibition",Potency
Cc1ccc(N(C(=O)c2snc(C(N)=O)c2N)C(C(=O)NCC2CCCO2)c2c[nH]c3ccccc23)cc1 (stereo not drawn),,4.11 µM (active)
CN(Cc1ccc(CNC[C@H]2O[C@@H](n3cnc4c(N)ncnc43)[C@H](O)[C@@H]2O)o1)S(C)(=O)=O,-13.6%,
CCCC[C@@H]1CN=C(N)N1CCCC,,7.31 µM (active)
CCN(CC(=O)NCc1ccc(Cl)cc1)C(=O)c1c(C)noc1C,-2.22%,
CCSc1nnc(-c2cc3c(s2)-c2ccccc2CC3)o1,-24%,
CC(=O)N[C@@H](C)C(=O)N1CCC(n2nccc2NC(=O)CCCc2ccccc2)CC1,26.3%,
Cc1ccc(S(=O)(=O)N2CCc3cc(C(=O)Nc4ccc(Cl)cc4C)ccc32)cc1,-2.76%,
CCOC(=O)Cn1c(-c2cccnc2Cl)nc2ccccc21,0.732%,
O=C1/C(=C/c2coc3ccc(O)cc3c2=O)SC(=S)N1c1ccccc1,,16.4 µM (active)
Cc1ccccc1Cn1c(=O)[nH]c2ccccc21,-22.8%,
Nn1c(SCC(=O)NC(=O)NC2CCCC2)nnc1-c1ccccc1F,-9.8%,
C/C(=N\NC(=O)c1ccccc1C)c1ccc(N2CCOCC2)cc1,-7.6%,
CC(=O)c1c(N2CCOCC2)nc(=S)n(-c2cc(C)ccc2C)c1C,-13.9%,
OC(COc1ccc2c(c1)CCC2)CN1CCN(c2cccc(Cl)c2)CC1 (stereo not drawn),,18.4 µM (active)
O=C(Nc1ccccc1C(=O)O)c1cc(S(=O)(=O)N2CCCCC2)cs1,-9.19%,
CCN1CCN(c2ccc(/C=C/c3ccnc4ccccc34)cc2)CC1,,17.8 µM (active)
CCN(c1ccccc1)S(=O)(=O)c1ccc(NC(=O)C(C)(C)C)cc1,-11.1%,
CSc1ncccc1C(=O)NCc1ccccc1Cl,6.16%,
O=C(O)CCC(=O)Nc1ccc(OCC2CCCO2)cc1 (stereo not drawn),8.22%,
CCOc1ccc(Nc2nc(Cc3nnc(SCC(=O)NC4CCCC4)n3C)cs2)cc1,-12.6%,
C/C(=N\NC(=O)c1cccc(N2CCCC2=O)c1)c1ccc(N)cc1,-4.2%,
CS(=O)(=O)c1cccc(-c2ccc3nncn3c2)c1,-1.13%,
O=C(N/N=C/c1ccc(Br)o1)c1cncc(Br)c1,14.6%,
CCc1nnc(NC(=O)C2CCCN2S(=O)(=O)c2ccccc2)s1 (stereo not drawn),4.37%,
CC(=O)Nc1ccc(S(=O)(=O)N2CCn3cccc3C2C)cc1 (stereo not drawn),7.81%,
COc1cccc(C(=O)NNC(=O)/C=C/c2ccccc2)c1,19.2%,

# — PubChem BioAssay AID686978 (National Center for Advancing Translational Sciences (NCATS), 2013)
